Laboratory results: PubChem BioAssay (Tox21)
Results filed as inconclusive are left out. Where a structure was tested more than once in an assay, its records may differ in their call. Calls of active or inactive are those of the source. Calls follow the shape of the dose curve; as a rule, active = well fitted curve in the direction sought with a large enough effect in the repeat runs; inconclusive = weak or mixed curves; inactive = no such curve, though single readings can be large; an effect the other way counts as inactive or inconclusive.

Columns and labels:
[1] = A CellTox Green Cytotoxicity Assay to monitor cytotoxicity in HEK293 cells - 40 hour (AID 1224871); also: nearly all actives have a fitted effect of over 45% in size; also: potency is read from the fitted curve at half-maximal effect
Procedure, shortened: (§1)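 Each value comes from one timepoint of a single continuous run in which HEK293 cells with CellTox Green were exposed to compound for up to 40 h at 37 C, dye fluorescence rising with cell death.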

[2] = qHTS RealTime-Glo MT Cell Viability Assay in HEK293 cells - 16 hour (AID 1224872); also: nearly all actives have a fitted effect of over 50% in size; also: potency is read from the fitted curve at half-maximal effect; as to activity change, negative = cytotoxicity: top concentration of the series differs between compounds
Procedure, shortened: (§2)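 Reads taken at 0, 8, 16, 24, 32 and 40 h from the same wells. HEK293 cells (600/well) carried RealTime-Glo reagents from seeding, with compound added after a 5 h settle at 37 C.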

[3] = qHTS RealTime-Glo MT Cell Viability Assay in HepG2 cells - 8 hour (AID 1224873); also: nearly all actives have a fitted effect of over 55% in size; also: potency is read from the fitted curve at half-maximal effect
Procedure, shortened: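 HepG2 cells mixed with RealTime-Glo MT reagents (NanoLuc plus cell-permeant prosubstrate) were seeded at 600 cells/well, incubated 5 h at 37 C/5% CO2, then pinned with compounds in DMSO; nonlytic luminescence tracked viability during 40 h treatment.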

[4] = qHTS RealTime-Glo MT Cell Viability Assay in HEK293 cells - 40 hour (AID 1224874); conditions: RealTime-Glo luminescence; max response: stronger effect = lower value; also: nearly all actives have a fitted effect of over 50% in size; also: potency is read from the fitted curve at half-maximal effect
Procedure, shortened: (§3)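 qHTS format; HEK293 cells with NanoLuc/prosubstrate reagent, 37 C/5% CO2 for 5 h pre-dosing; compounds 23 nL in DMSO; luminescence at each time point reflects viable cells.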

[5] = A CellTox Green Cytotoxicity Assay to monitor cytotoxicity in HEK293 cells - 24 hour (AID 1224875); also: nearly all actives have a fitted effect of over 45% in size; also: potency is read from the fitted curve at half-maximal effect; as to activity change: series mostly up to about 77 µM
Procedure, shortened: as §1

[6] = A CellTox Green Cytotoxicity Assay to monitor cytotoxicity in HepG2 cells - 16 hour (AID 1224876); also: nearly all actives have a fitted effect of over 45% in size; also: potency is read from the fitted curve at half-maximal effect
Procedure, shortened: (§4)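 Continuous culture of HepG2 cells with a membrane-impermeant DNA dye; rising fluorescence marks dead cells. Compound exposure lasted up to 40 h at 37 C, with reads every 8 h from 0 h.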

[7] = qHTS RealTime-Glo MT Cell Viability Assay in HepG2 cells - 32 hour (AID 1224877); also: nearly all actives have a fitted effect of over 55% in size; also: potency is read from the fitted curve at half-maximal effect
Procedure, shortened: (§5)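 HepG2 suspension premixed with RealTime-Glo reagents is plated at 600 cells per well and left 5 h at 37 C/5% CO2. Compounds in DMSO then go in, and bioluminescence reflecting viable cell number is recorded over 40 h.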

[8] = A CellTox Green Cytotoxicity Assay to monitor cytotoxicity in HepG2 cells - 24 hour (AID 1224878); also: nearly all actives have a fitted effect of over 45% in size; also: potency is read from the fitted curve at half-maximal effect
Procedure, shortened: as §4

[9] = A CellTox Green Cytotoxicity Assay to monitor cytotoxicity in HepG2 cells - 40 hour (AID 1224879); also: nearly all actives have a fitted effect of over 40% in size; also: potency is read from the fitted curve at half-maximal effect
Procedure, shortened: as §4

[10] = qHTS RealTime-Glo MT Cell Viability Assay in HEK293 cells - 0 hour (AID 1224880)
Procedure, shortened: as §3

[11] = A CellTox Green Cytotoxicity Assay to monitor cytotoxicity in HEK293 cells - 32 hour (AID 1224881); also: nearly all actives have a fitted effect of over 40% in size; also: potency is read from the fitted curve at half-maximal effect
Procedure, shortened: as §1

[12] = A CellTox Green Cytotoxicity Assay to monitor cytotoxicity in HepG2 cells - 0 hour (AID 1224882); also: nearly all actives have a fitted effect of over 35% in size
Procedure, shortened: as §4

[13] = A CellTox Green Cytotoxicity Assay to monitor cytotoxicity in HepG2 cells - 32 hour (AID 1224883); also: nearly all actives have a fitted effect of over 50% in size; also: potency is read from the fitted curve at half-maximal effect
Procedure, shortened: as §4

[14] = qHTS RealTime-Glo MT Cell Viability Assay in HepG2 cells - 16 hour (AID 1224885); also: nearly all actives have a fitted effect of over 50% in size; also: potency is read from the fitted curve at half-maximal effect
Procedure, shortened: as §5

[15] = qHTS RealTime-Glo MT Cell Viability Assay in HEK293 cells - 24 hour (AID 1224886); also: nearly all actives have a fitted effect of over 50% in size; also: potency is read from the fitted curve at half-maximal effect; as to activity change, negative = cytotoxicity: top concentration of the series differs between compounds
Procedure, shortened: as §2

[16] = qHTS RealTime-Glo MT Cell Viability Assay in HEK293 cells - 8 hour (AID 1224887); also: nearly all actives have a fitted effect of over 50% in size; also: potency is read from the fitted curve at half-maximal effect; as to activity change, negative = cytotoxicity: top concentration of the series differs between compounds
Procedure, shortened: as §3

[17] = A CellTox Green Cytotoxicity Assay to monitor cytotoxicity in HEK293 cells - 16 hour (AID 1224888); also: nearly all actives have a fitted effect of over 35% in size; also: potency is read from the fitted curve at half-maximal effect
Procedure, shortened: as §1

[18] = qHTS RealTime-Glo MT Cell Viability Assay in HepG2 cells - 0 hour (AID 1224889); also: nearly all actives have a fitted effect of over 50% in size
Procedure, shortened: as §5

[19] = A CellTox Green Cytotoxicity Assay to monitor cytotoxicity in HepG2 cells - 8 hour (AID 1224890); also: nearly all actives have a fitted effect of over 45% in size; also: potency is read from the fitted curve at half-maximal effect
Procedure, shortened: as §4

[20] = A CellTox Green Cytotoxicity Assay to monitor cytotoxicity in HEK293 cells - 8 hour (AID 1224884); also: nearly all actives have a fitted effect of over 35% in size; also: potency is read from the fitted curve at half-maximal effect
Procedure, shortened: as §1
% is scaled to controls: 0 for no effect and ±100 for the full control effect.

Clc1ccc2nsnc2c1NC1=NCCN1
inactive: Potency [1] | Potency [2] | Potency [3] | max response [4] 0.404% | Potency [5] | Potency [6] | Potency [7] | Potency [8] | Potency [9] | Potency [10] | Potency [11] | Potency [12] | Potency [13] | Potency [14] | Potency [15] | Potency [16] | Potency [17] | Potency [18] | Potency [19]

CCCCCCCCCCn1cc[n+](CCCCCCCCCC)c1C
inactive: Potency [10] | Potency [12] | Potency [18]
active: Potency [1] 19.5 µM | Potency [2] 6.93 µM | Potency [3] 49 µM | Potency [4] 0.979 µM | Potency [5] 17.4 µM | Potency [6] 21.9 µM | Potency [7] 19.5 µM | Potency [8] 17.4 µM | Potency [9] 15.5 µM | Potency [11] 19.5 µM | Potency [13] 17.4 µM | Potency [20] 19.5 µM | Potency [14] 21.9 µM | Potency [15] 2.19 µM | Potency [16] 21.9 µM | Potency [17] 19.5 µM | Potency [19] 39 µM

CCCCCCCCCCCCCCCC[N+](C)(C)CCN(Cc1ccc(OC)cc1)c1ncccn1
inactive: Potency [10] | Potency [12] | Potency [18]
active: Potency [1] 19 µM | Potency [2] 1.34 µM | Potency [3] 10.7 µM | Potency [4] 0.952 µM | Potency [5] 8.49 µM | Potency [6] 9.52 µM | Potency [7] 6.01 µM | Potency [8] 6.74 µM | Potency [9] 6.01 µM | Potency [11] 9.52 µM | Potency [13] 6.74 µM | Potency [20] 19 µM | Potency [15] 1.07 µM | Potency [16] 2.13 µM | Potency [17] 19 µM | Potency [19] 19 µM

CC(NN)c1ccccc1 (centres undefined)
inactive: cytotoxicity increase [1] -15.6% [at 15.8 µM] | activity change, negative = cytotoxicity [2] 0.13% [at 15.8 µM] | viability change, negative = cytotoxic [3] -0.527% [at 15.8 µM] | max response [4] 2.41% | activity change [5] -7.33% [at 15.8 µM, stronger effect = higher value] | cytotoxicity increase [6] -2.37% [at 15.8 µM] | activity change, negative = cytotoxic [7] 1.72% [at 15.8 µM] | cytotoxicity [8] -5.39% [at 15.8 µM] | cytotoxicity increase [9] 0.373% [at 15.8 µM] | activity change, negative = cytotoxicity [10] -4.11% [at 15.8 µM] | cytotoxicity increase [11] -15.1% [at 15.8 µM] | cytotoxicity [12] -2.26% [at 15.8 µM] | cytotoxicity increase [20] -1.23% [at 15.8 µM] | activity change, negative = cytotoxic [14] 0.634% [at 15.8 µM] | activity change, negative = cytotoxicity [15] -0.0571% [at 15.8 µM] | activity change, negative = cytotoxicity [16] -8.04% [at 15.8 µM] | activity change [17] -3.48% [at 15.8 µM, stronger effect = higher value] | activity change, negative = cytotoxicity [18] -3.22% [at 15.8 µM] | cytotoxicity increase [19] -3.04% [at 15.8 µM]

CSc1ccc(/C=C2/C(C)=C(CC(=O)O)c3cc(F)ccc32)cc1
inactive: Potency [1] | Potency [2] | Potency [3] | max response [4] 9.83% | Potency [5] | Potency [6] | Potency [7] | Potency [8] | Potency [9] | Potency [10] | Potency [11] | Potency [12] | Potency [13] | Potency [20] | Potency [14] | Potency [16] | Potency [17] | Potency [18] | Potency [19]

CC1=NC(C)OC1C (centres undefined)
inactive: Potency [1] | Potency [2] | Potency [3] | max response [4] 0.967% | Potency [5] | Potency [6] | Potency [7] | Potency [8] | Potency [9] | Potency [10] | Potency [11] | Potency [12] | Potency [13] | Potency [20] | Potency [14] | Potency [16] | Potency [17] | Potency [18] | Potency [19]

CC(=O)SC[C@@H](Cc1ccccc1)C(=O)NCC(=O)OCc1ccccc1
inactive: Potency [1] | Potency [2] | Potency [3] | max response [4] 0.0146% | Potency [5] | Potency [6] | Potency [7] | Potency [8] | Potency [9] | Potency [10] | Potency [11] | Potency [12] | Potency [20] | Potency [14] | Potency [15] | Potency [16] | Potency [17] | Potency [18] | Potency [19]

CC[C@H](c1ccc(O)cc1)[C@@H](CC)c1ccc(O)cc1
34.7 µM (active) and inactive: Potency [1]
38.9 µM (active) and inactive: Potency [11]
54.9 µM (active) and inactive: Potency [19]
inactive: Potency [2] | Potency [3] | Potency [5] | Potency [7] | Potency [12] | Potency [20] | Potency [14] | Potency [16] | Potency [17] | Potency [18]
active: Potency [4] 24.5 µM | Potency [6] 49 µM | Potency [8] 49 µM | Potency [9] 49 µM | Potency [13] 43.6 µM | Potency [15] 24.5 µM

CCCCc1oc2ccc(NS(C)(=O)=O)cc2c1C(=O)c1ccc(OCCCN(CCCC)CCCC)cc1
active: Potency [1] 19 µM | Potency [2] 10.7 µM | Potency [3] 21.3 µM | Potency [4] 8.49 µM | Potency [5] 19 µM | Potency [6] 21.3 µM | Potency [7] 9.52 µM | Potency [8] 19 µM | Potency [9] 9.52 µM | Potency [11] 21.3 µM | Potency [13] 19 µM | Potency [20] 23.9 µM | Potency [14] 19 µM | Potency [16] 19 µM | Potency [17] 23.9 µM | Potency [19] 23.9 µM
inactive: Potency [10] | Potency [12]

CCCCC(CC)CN=C(N)NC(N)=NCCCCCCN=C(N)NC(N)=NCC(CC)CCCC (centres undefined)
inactive: Potency [12]
active: Potency [1] 8.49 µM | Potency [2] 6.74 µM | Potency [3] 19 µM | Potency [4] 4.25 µM | Potency [5] 7.56 µM | Potency [6] 8.49 µM | Potency [7] 8.49 µM | Potency [8] 9.52 µM | Potency [9] 8.49 µM | Potency [11] 9.52 µM | Potency [13] 8.49 µM | Potency [20] 13.4 µM | Potency [14] 10.7 µM | Potency [15] 5.35 µM | Potency [16] 8.49 µM | Potency [17] 8.49 µM | Potency [19] 10.7 µM

O=c1c(-c2ccccc2)c1-c1ccccc1
inactive: Potency [6] | Potency [10] | Potency [12] | Potency [20] | Potency [17] | Potency [18] | Potency [19]
active: Potency [1] 5.35 µM | Potency [2] 15.1 µM | Potency [3] 23.9 µM | Potency [4] 10.7 µM | Potency [5] 5.35 µM | Potency [7] 15.1 µM | Potency [8] 10.7 µM | Potency [9] 10.7 µM | Potency [11] 5.35 µM | Potency [13] 9.52 µM | Potency [14] 19 µM | Potency [15] 13.4 µM | Potency [16] 16.9 µM
